ERa SRC1 inh – ERα–SRC-1 coactivator interaction inhibitors, primary screen, biochemical, TR-FRET, ERα LBD, estradiol-bound. TR-FRET ER-alpha LBD / SRC-1 peptide. inhibition, % at 25.6 µM. AID 629, 2007. actives 1.7% (n = 86,000); in the data active = inhibition above about 50%
HUVEC tox IL1B – cytotoxicity in IL-1B stimulated HUVEC, primary screen, cytotoxicity control for IL-1B NFkB translocation project, imaging, Hoechst nuclear count, IL-1B stimulus | cell count reduction, % at 2 µM | actives 0.41% (n = 94,000) | HUVEC cell count loss;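 active = cell count reduction more than 3 SD above the screen-wide mean, cut at about 70% in these data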
ERb coact inh – inhibitors of ERβ-SRC1 coactivator interaction, primary screen, biochemical, TR-FRET, ERβ LBD, SRC-1 peptide. Estrogen receptor beta (Homo sapiens), Q92731. TR-FRET ER-beta LBD / SRC1-Cy5 peptide binding; receptor agonist-loaded with 1 µM estradiol. inhibition, % at 25.6 µM. actives 1.3% (n = 86,000). AID 633, 2007;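 active = compounds whose percent inhibition of the receptor-coactivator binding signal exceeds about 50% in the single-dose screen, limit read from the data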
IL1B NFkB inh – inhibitors of IL-1B driven NFkB p65 nuclear import, primary screen, imaging, HUVEC, IL-1B stimulus, high-content imaging | HUVEC IL-1B NFkB p65 nuclear translocation imaging | inhibition, % at 2 µM | actives 0.43% (n = 94,000);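 active = inhibition above about 30% together with a positive call from visual inspection of the well image, limit read from the data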;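 also: nuclear over cytoplasmic p65 intensity ratio measured by imaging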
ERa coact pot – enhancers of ERα–SRC-1 coactivator binding, primary screen, biochemical, TR-FRET, ERα LBD, low estradiol; Estrogen receptor (Homo sapiens), P03372; TR-FRET ERalpha-LBD/SRC-Cy5 coactivator binding, 2 h; 100 = basal binding, no effect; coactivator binding (% of control), % at 25.6 µM; actives 1.3% (n = 86,000); AID 639, 2007; in the data active = activity above about 200%;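 also: binding measured in presence of low estradiol as agonist stimulus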
NFkB transloc pot – enhancers of NFkB p65 translocation in HUVEC – imaging, IL-1B stimulus, high-content imaging, primary screen; HUVEC IL-1B NFkB p65 nuclear translocation imaging; actives 0.3% (n = 94,000); AID 819, 2007; activation, % at 2 µM;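 active = activation above 40%, about the mean plus 3 SD, also judged a hit on visual image review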;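 also: percent activation is computed from the nuclear over cytoplasmic p65 intensity ratio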
Hits are given with their value; . = inactive; / = no result given; [ ] = remark or other dose. Most compounds without a hit are left out; they make up all but 3.6% or so of the library.

SMILES	ERa SRC1 inh	HUVEC tox IL1B	ERb coact inh	IL1B NFkB inh	ERa coact pot	NFkB transloc pot
COc1ccc(Cl)cc1-c1nc(-c2ccc(Br)o2)no1	59[fluorescence artefact?]	.	.	.	277[fluorescence artefact?]	.
O=C(O)CCCNc1cc(N2CCC3(CC2)OCCO3)c2noc3c2c1C(=O)c1ccccc1-3	.	.	87.7[fluorescence artefact?]	.	.	.
CN(c1ccccc1C(=O)Nc1cccc(Cl)c1Cl)S(C)(=O)=O	.	.	.	.	.	.
O=C(O)C(O)c1ccco1 (stereo unspecified)	54	/	58[fluorescence artefact?]	/	.	/
CCCOC(=O)c1ccc(NC(=O)CCOc2ccccc2)cc1	/	.	/	.	/	.
COc1ccc(C(C(=O)NC2CCCCC2)N(C(=O)c2sc(C)nc2C)c2ccc(C(C)=O)cc2)cc1 (stereo unspecified)	/	.	/	.	/	.
CCOC(=O)c1c(C)n(-c2ccc(C)cc2)c2c(C(C(C)=O)C(=O)O)c(Br)c(O)c(O)c12 (stereo unspecified)	/	.	/	.	/	.
CCOC(=O)c1c(C)[nH]c(C(=O)OCC(=O)Nc2cc(C)ccc2OC)c1C	.	.	.	.	.	.
COc1ccc2c(C)nc(Nc3nc(C)cc(C)n3)nc2c1	.	.	.	.	243	.
Cc1cc2c(cc1C)N(CC(=O)N1CCCC1)C(=O)CC(c1ccccc1)=N2	.	.	.	.	.	.
COCCN(CCOC)S(=O)(=O)c1ccc(C(=O)Nc2nc(-c3ccncc3)cs2)cc1	.	.	.	.	211	.
CCOC(=O)C1CCCN(C(=O)C2CCCN(S(C)(=O)=O)C2)C1 (stereo unspecified)	.	.	.	.	.	.
O=C(Nc1nc2ccccc2n1CCN1CCCC1)c1ccc(Cl)cc1	.	/	.	/	.	/
O=C(Cc1ccc(Cl)cc1)Nc1ccc(-c2nnc(-c3ccco3)o2)cc1	68[fluorescence artefact?]	.	.	.	.	.
COc1ccccc1CN1CC(C(=O)N2CCN(c3ccc(F)cc3)CC2)CC1=O (stereo unspecified)	.	.	.	.	.	41
Cn1ccnc1SCC(=O)Nc1ccc2nc(SCC(=O)NC3CC3)sc2c1	53	.	.	.	.	.
C=CCn1c(NC(=O)c2ccccc2)c(C#N)c2nc3ccccc3nc21	74[fluorescence artefact?]	/	.	/	.	/
CC1(C)CC(=O)c2c(nc3ccccc3c2N)C1	.	.	.	.	.	.
CCC1c2ccc(C)n2CCN1C(=O)Nc1ccccc1C(=O)OC (stereo unspecified)	.	92.0	.	.	.	.
Cc1ccc(S(=O)(=O)N2CCC(C(=O)N[C@H](C(=O)NCc3ccco3)C(C)C)CC2)cc1	57[fluorescence artefact?]	.	50[fluorescence artefact?]	.	.	.
Cc1ccc(S(=O)(=O)N2CCCCC2)cc1C(=O)Nc1ccc2cn[nH]c2c1	.	.	.	.	.	.
CC1CCCC(NC(=O)COC(=O)c2cc(S(=O)(=O)N3CCCCC3)ccc2N2CCOCC2)C1C (stereo unspecified)	/	.	/	.	/	.
Cc1nc2c(c(=O)n1CC1CCCO1)c1nc3ccccc3nc1n2CCC(C)C (stereo unspecified)	76	/	.	/	.	/
CCOC(=O)c1c(NC(=O)c2cccs2)sc2c1CCC2	.	/	.	/	263[fluorescence artefact?]	/
COc1cc(-c2noc(-c3cccc(Cl)c3)n2)cc(OC)c1OC	.	.	.	.	233	.
CC(NS(=O)(=O)c1ccc(Cl)cc1)C(=O)NCc1ccco1 (stereo unspecified)	.	.	.	.	.	.
CC1CCN(c2oc(-c3cccc4ccccc34)nc2C#N)CC1	.	94	.	100	.	.
Cc1noc(C)c1C(=O)Nc1sc(C)c(C)c1C#N	.	.	.	.	.	.
O=C(NCNC(=O)c1ccccc1)c1ccccc1	.	81	.	.	.	.

Screening data as filed in PubChem.
